From PubChem BioAssay (Tox21)
Unmarked numbers belong to inactive results. Entries that show only a call come without a potency. Active and inactive are the calls of the source. Unless noted, calls come from the whole dose curve; as a rule, active = well fitted curve in the direction sought with a large enough effect in the repeat runs; inconclusive = weak or mixed curves; inactive = no such curve, though single readings can be large; an effect the other way counts as inactive or inconclusive.

Tests used:
[1] = qHTS assay to identify small molecule antagonists of the glucocorticoid receptor (GR) signaling pathway - cell viability counter screen (AID 720693); note: nearly all actives have a fitted effect of over 55% in size; note: potency is the fitted concentration of half-maximal effect
[2] = qHTS assay for identifying genotoxic compounds that show differential cytotoxicity against isogenic chicken DT40 cell lines with known DNA damage response pathways - wild type cell line (AID 743012); note: nearly all actives have a fitted effect of over 60% in size; note: potency is the fitted concentration of half-maximal effect
Summary of the method: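 Endpoint: CellTiter-Glo luminescence, 30 min RT. Cells: wild type DT40, 300/well. Exposure: compounds in DMSO, 40 h, 37 C/5% CO2, after ~0.5 h pre-incubation.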

[3] = qHTS assay for identifying genotoxic compounds that show differential cytotoxicity against isogenic chicken DT40 cell lines with known DNA damage response pathways - Rev3 mutant cell line (AID 743014); note: nearly all actives have a fitted effect of over 55% in size; note: potency is the fitted concentration of half-maximal effect
[4] = qHTS assay for identifying genotoxic compounds that show differential cytotoxicity against isogenic chicken DT40 cell lines with known DNA damage response pathways - Rad54/Ku70 mutant cell line (AID 743015); note: nearly all actives have a fitted effect of over 60% in size; note: potency is the fitted concentration of half-maximal effect
[5] = qHTS assay to identify small molecule antagonists of the androgen receptor (AR) signaling pathway - cell viability counter screen (AID 743033; note: nearly all actives have a fitted effect of over 45% in size)
[6] = qHTS assay to identify small molecule antagonists of the androgen receptor (AR) signaling pathway using the MDA cell line - cell viability counter screen (AID 743041; note: nearly all actives have a fitted effect of over 45% in size; note: potency is the fitted concentration of half-maximal effect)
Summary of the method: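 In this qHTS counter assay, fluorescence intensity after CellTiter-Fluor addition indicated viability of MDA-kb2 AR-luc cells given compounds and R1881 for 16 h at 37C.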

[7] = qHTS assay to identify small molecule antagonists of the thyroid receptor (TR) signaling pathway - cell viability counter screen (AID 743064); note: nearly all actives have a fitted effect of over 50% in size; note: potency is the fitted concentration of half-maximal effect
Summary of the method: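 GH3.TRE-Luc rat pituitary cells carrying a TRE-luciferase reporter were treated with compound plus 1 nM T3 (final) for 23.5 h at 37 °C. Viability was then read in the same wells by CellTiter-Fluor fluorescence after a further 30 min.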

[8] = qHTS assay to identify small molecule antagonists of the thyroid receptor (TR) signaling pathway (AID 743065); note: nearly all actives have a fitted effect of over 55% in size; note: potency is the fitted concentration of half-maximal effect
Summary of the method: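 GH3.TRE-Luc rat pituitary cells carrying two TR response elements driving luciferase were plated for 4 h, given compound plus 1 nM T3 (final), and incubated 23.5 h at 37 C. ONE-Glo luminescence measured reporter inhibition; CellTiter-Fluor fluorescence tracked cytotoxicity.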

[9] = target: Estrogen receptor (Homo sapiens) (UniProt P03372); experiment: qHTS assay to identify small molecule antagonists of the estrogen receptor alpha (ER-alpha) signaling pathway (AID 743069; active = well fitted curve in the direction sought with a large enough effect in the signal ratio in the repeat runs, not every such curve was filed as active; inconclusive = weak or mixed curves, or effect the other way; inactive = no such curve, though single readings can be large or run the other way; the % refers to the signal ratio; note: potency is the fitted concentration of half-maximal effect)
Summary of the method: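 A 17beta-estradiol challenge was applied right after compound transfer to ER-alpha-UAS-bla HEK293 cells previously kept in charcoal-stripped serum. Plates stood 18 hr at 37C and 5% CO2; fluorescence was read following 2 hr FRET substrate loading at room temperature.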

[10] = target: Estrogen receptor (Homo sapiens) (UniProt P03372); experiment: qHTS assay to identify small molecule agonists of the estrogen receptor alpha (ER-alpha) signaling pathway (AID 743075; calls by dose curve;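 note: HEK293 GripTite cells with ER-alpha and UAS-driven beta-lactamase reporter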)
[11] = qHTS assay to identify small molecule antagonists of the estrogen receptor alpha (ER-alpha) signaling pathway using the BG1 cell line - cell viability counter screen (AID 743081);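 note: compound given together with 17beta-estradiol as the ER stimulus; series mostly up to about 70 µM; nearly all actives have a fitted effect of over 45% in size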
[12] = system: thyroid hormone receptor (rat, GH3 cells); experiment: qHTS assay to identify small molecule agonists of the thyroid receptor (TR) signaling pathway (AID 743066; calls by dose curve)
[13] = target: Estrogen receptor (Homo sapiens) (UniProt P03372); experiment: qHTS assay to identify small molecule agonists of the estrogen receptor alpha (ER-alpha) signaling pathway using the BG1 cell line (AID 743079); note: nearly all actives have a fitted effect of over 20% in size; note: potency is the fitted concentration of half-maximal effect
[14] = qHTS assay to identify small molecule antagonists of the estrogen receptor alpha (ER-alpha) signaling pathway using the BG1 cell line (AID 743080; calls by dose curve; note: series mostly up to about 70 µM; nearly all actives have a fitted effect of over 25% in size)
Summary of the method: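 Antagonist mode: compounds in DMSO were pinned onto BG1-Luc-4E2 cells alongside 17beta-estradiol agonist, incubated 21.5 h, and ERE-driven luciferase measured with ONE-Glo. Cytotoxicity was multiplexed using CellTiter-Fluor fluorescence.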

Aromatase (Homo sapiens) = Aromatase (Homo sapiens) (UniProt P11511); experiment: qHTS assay to identify aromatase inhibitors (AID 743083); note: series mostly up to about 70 µM; nearly all actives have a fitted effect of over 55% in size
[15] = qHTS assay to identify small molecule antagonists of the estrogen receptor alpha (ER-alpha) signaling pathway - cell viability counter screen (AID 743074; calls by dose curve;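 note: HEK293 cells carrying ER-alpha-UAS-bla reporter stimulated with 17beta-estradiol; nearly all actives have a fitted effect of over 45% in size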)

Sequence of Estrogen receptor (Homo sapiens) (P03372 whole entry, looked up): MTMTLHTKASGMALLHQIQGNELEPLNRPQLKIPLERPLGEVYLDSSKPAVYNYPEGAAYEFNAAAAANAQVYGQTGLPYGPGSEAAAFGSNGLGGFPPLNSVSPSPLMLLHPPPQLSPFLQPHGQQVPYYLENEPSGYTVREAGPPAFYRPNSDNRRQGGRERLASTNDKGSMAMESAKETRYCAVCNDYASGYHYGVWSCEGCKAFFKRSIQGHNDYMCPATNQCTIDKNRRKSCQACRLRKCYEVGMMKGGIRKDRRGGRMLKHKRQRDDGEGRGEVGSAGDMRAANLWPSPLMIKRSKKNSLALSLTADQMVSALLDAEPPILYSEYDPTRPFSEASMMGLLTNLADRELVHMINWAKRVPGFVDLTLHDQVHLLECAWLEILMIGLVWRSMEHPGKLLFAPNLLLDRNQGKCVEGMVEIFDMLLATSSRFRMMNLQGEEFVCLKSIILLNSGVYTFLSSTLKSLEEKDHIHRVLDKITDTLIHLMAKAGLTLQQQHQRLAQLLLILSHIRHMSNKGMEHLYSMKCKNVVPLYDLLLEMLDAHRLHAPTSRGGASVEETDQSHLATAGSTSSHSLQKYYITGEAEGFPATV
Sequence of Aromatase (Homo sapiens) (P11511 whole entry, looked up): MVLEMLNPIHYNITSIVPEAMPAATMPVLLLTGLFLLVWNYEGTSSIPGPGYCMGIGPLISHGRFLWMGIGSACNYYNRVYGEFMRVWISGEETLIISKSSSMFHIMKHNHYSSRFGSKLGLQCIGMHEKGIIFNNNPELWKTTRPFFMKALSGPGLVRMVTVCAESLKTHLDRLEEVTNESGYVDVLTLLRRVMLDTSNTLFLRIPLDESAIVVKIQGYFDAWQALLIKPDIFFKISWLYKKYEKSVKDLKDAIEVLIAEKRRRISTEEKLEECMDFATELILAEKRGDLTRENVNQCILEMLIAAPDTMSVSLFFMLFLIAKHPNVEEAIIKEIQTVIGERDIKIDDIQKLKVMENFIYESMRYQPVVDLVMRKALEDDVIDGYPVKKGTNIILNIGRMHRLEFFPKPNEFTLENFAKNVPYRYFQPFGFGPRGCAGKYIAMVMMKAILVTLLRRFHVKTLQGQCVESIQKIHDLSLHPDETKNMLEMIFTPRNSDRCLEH

For `Clc1ccc2c(c1)CCc1cccnc1C2=C1CCNCC1`, the Potency [1] was “inactive”, the Potency [2] was 5.31 µM (active) and the Potency [3] was 7.5 µM (active). The Potency [4] was 8.41 µM (active), the Potency [5] was “inactive” and the Potency [6] was “inactive”. The Potency [7] was 10.6 µM (active), the Potency [8] was 9.44 µM (active) and the Potency [9] was “inactive”. The Potency [10] was “inactive” and the Potency [11] was “inactive”.

For `CCCCc1nc2cccnc2n1Cc1ccc(-c2ccccc2-c2nnn[nH]2)cc1`, the Potency [1] was “inactive”, the Potency [2] was “inactive” and the Potency [3] was “inactive”. For the same compound, the Potency [4] was “inactive”, the Potency [5] was “inactive” and the Potency [6] was “inactive”. The Potency [7] was 54.5 µM (active), the Potency [8] was “inactive” and the Potency [12] was “inactive”. The Potency [10] was “inactive”, the Potency [13] was “inactive” and the Potency [14] was “inactive”. For the same compound, the Potency [11] was “inactive” and the Potency (Aromatase (Homo sapiens)) was “inactive”.

In the case of `CCC(C)O` (configuration not stated), the Potency [1] is reported as “inactive”, the Potency [2] is reported as “inactive” and the Potency [3] is reported as “inactive”. For the same compound, the Potency [4] was “inactive”, the Potency [5] was “inactive” and the Potency [6] was “inactive”. The Potency [7] was “inactive”, the Potency [8] was “inactive” and the Potency [12] was “inactive”. For the same compound, the Potency [11] was “inactive”.

In the case of `CC(C)O.CC(C)O.CCOC(=O)/C=C(\C)O.CCOC(=O)/C=C(\C)O.[Ti]`, the Potency [1] is reported as “inactive”, the Potency [2] is reported as “inactive” and the Potency [3] is reported as “inactive”. For the same compound, the Potency [4] was “inactive”, the Potency [5] was “inactive” and the Potency [6] was “inactive”. The Potency [7] was “inactive”, the Potency [8] was “inactive” and the Potency [12] was “inactive”. The Potency [15] was “inactive” and the Potency [11] was “inactive”.

In the case of `CCn1cc(C(=O)O)c(=O)c2cnc(N3CCNCC3)nc21`, the Potency [1] is reported as “inactive”, the Potency [2] is reported as “inactive” and the Potency [3] is reported as “inactive”. The Potency [4] was “inactive”, the Potency [5] was “inactive” and the Potency [6] was “inactive”. For the same compound, the Potency [7] was “inactive”, the Potency [8] was “inactive” and the Potency [12] was “inactive”. For the same compound, the Potency [15] was “inactive”, the Potency [11] was “inactive” and the Potency (Aromatase (Homo sapiens)) was “inactive”.

In the case of `Nc1cc(C(=O)O)c(O)c(S(=O)(=O)O)c1`, the Potency [1] is reported as “inactive”, the Potency [2] is reported as “inactive” and the Potency [3] is reported as “inactive”. The Potency [4] was “inactive”, the Potency [5] was “inactive” and the Potency [6] was “inactive”. The Potency [7] was “inactive”, the Potency [8] was “inactive” and the Potency [12] was “inactive”. For the same compound, the Potency [15] was “inactive”, the Potency [11] was “inactive” and the Potency (Aromatase (Homo sapiens)) was “inactive”.

For `CC/C=C\CCOC(=O)CC`, the Potency [1] was “inactive”, the Potency [2] was “inactive” and the Potency [3] was “inactive”. For the same compound, the Potency [4] was “inactive”, the Potency [5] was “inactive” and the Potency [6] was “inactive”. The Potency [7] was “inactive”, the Potency [8] was “inactive” and the Potency [12] was “inactive”. For the same compound, the Potency [15] was “inactive”, the Potency [11] was “inactive” and the Potency (Aromatase (Homo sapiens)) was “inactive”.

For `C#C[C@]1(O)CC[C@H]2[C@@H]3CCc4cc(OC5CCCC5)ccc4[C@H]3CC[C@@]21C`, the Potency [1] was “inactive”, the Potency [2] was 1.68 µM (active) and the Potency [3] was 2.11 µM (active). For the same compound, the Potency [4] was 5.31 µM (active), the Potency [5] was “inactive” and the Potency [6] was “inactive”. The Potency [7] was 18.8 µM (active), the Potency [8] was 16.8 µM (active) and the Potency [15] was “inactive”. The Potency [11] was “inactive” and the Potency (Aromatase (Homo sapiens)) was “inactive”.

In the case of `COc1ccc(C(=O)Nc2nc3ccccc3c(NCc3ccccc3)c2C#N)cc1`, the Potency [1] is reported as “inactive”, the Potency [2] is reported as 27.3 µM (active) and the Potency [3] is reported as 38.6 µM (active). The Potency [4] was 15.4 µM (active), the Potency [5] was “inactive” and the Potency [6] was “inactive”. For the same compound, the Potency [7] was “inactive”, the Potency [8] was “inactive” and the Potency [12] was “inactive”. The Potency [15] was “inactive”, the Potency [10] was “inactive” and the Potency [11] was “inactive”.

With `CC(C)(CO)[N+](=O)[O-]` the Potency [1] was “inactive”, the Potency [2] was “inactive” and the Potency [3] was “inactive”. For the same compound, the Potency [4] was “inactive”, the Potency [5] was “inactive” and the Potency [6] was “inactive”. For the same compound, the Potency [7] was “inactive”, the Potency [8] was “inactive” and the Potency [12] was “inactive”. For the same compound, the Potency [11] was “inactive” and the Potency (Aromatase (Homo sapiens)) was “inactive”.

For `CCCCC(CC)COC(=O)CCCCCCCCC(=O)OCC(CC)CCCC` (configuration not stated), the Potency [1] was “inactive”, the Potency [2] was “inactive” and the Potency [3] was “inactive”. The Potency [4] was “inactive”, the Potency [5] was “inactive” and the Potency [6] was “inactive”. The Potency [7] was “inactive”, the Potency [8] was “inactive” and the Potency [12] was “inactive”. For the same compound, the Potency [15] was “inactive”, the Potency [10] was “inactive” and the Potency [14] was “inactive”. The Potency [11] was “inactive” and the Potency (Aromatase (Homo sapiens)) was “inactive”.

With `CC(C)(COC(=O)c1ccccc1)COC(=O)c1ccccc1` the Potency [1] was “inactive”, the Potency [2] was 54.5 µM (active) and the Potency [3] was 30.6 µM (active). For the same compound, the Potency [4] was 48.6 µM (active), the Potency [5] was “inactive” and the Potency [6] was “inactive”. For the same compound, the Potency [7] was “inactive”, the Potency [8] was “inactive” and the Potency [12] was “inactive”. The Potency [15] was “inactive”, the Potency [11] was “inactive” and the Potency (Aromatase (Homo sapiens)) was “inactive”.

With `Nc1ccccc1S(=O)(=O)c1ccccc1` the Potency [1] was “inactive”, the Potency [2] was “inactive” and the Potency [3] was “inactive”. The Potency [4] was “inactive”, the Potency [5] was “inactive” and the Potency [6] was “inactive”. For the same compound, the Potency [7] was “inactive”, the Potency [8] was “inactive” and the Potency [12] was “inactive”. For the same compound, the Potency [15] was “inactive” and the Potency [11] was “inactive”.

With `CCc1c(C(=O)NN2CCCCC2)nn(-c2ccc(Cl)cc2Cl)c1-c1ccc(Br)cc1` the Potency [1] was 12.3 µM (active), the Potency [2] was 13.7 µM (active) and the Potency [3] was 15.4 µM (active). For the same compound, the Potency [4] was 13.7 µM (active), the Potency [5] was “inactive” and the Potency [6] was “inactive”. The Potency [7] was 15.4 µM (active), the Potency [8] was 8.63 µM (active) and the Potency [9] was 13.8 µM [inconclusive] (active). For the same compound, the Potency [15] was “inactive”, the Potency [10] was “inactive” and the Potency [13] was 27.3 µM (active). The Potency [11] was “inactive”.

In the case of `CCOc1ccc(N=Nc2ccc(/C=C/c3ccc(N=Nc4ccc(OCC)cc4)cc3S(=O)(=O)O)c(S(=O)(=O)O)c2)cc1`, the Potency [1] is reported as “inactive”, the Potency [2] is reported as “inactive” and the Potency [3] is reported as “inactive”. The Potency [4] was “inactive”, the Potency [5] was “inactive” and the Potency [6] was 53.6 µM (active). For the same compound, the Potency [7] was 47.8 µM (active), the Potency [8] was 47.8 µM (active) and the Potency [12] was “inactive”. The Potency [15] was “inactive” and the Potency (Aromatase (Homo sapiens)) was “inactive”.

In the case of `CCCCNc1ccc(C(=O)OCCOCCOCCOCCOCCOCCOCCOCCOCCOC)cc1`, the Potency [1] is reported as “inactive”, the Potency [2] is reported as “inactive” and the Potency [3] is reported as “inactive”. The Potency [4] was “inactive”, the Potency [5] was “inactive” and the Potency [6] was “inactive”. For the same compound, the Potency [7] was “inactive”, the Potency [8] was “inactive” and the Potency [12] was “inactive”. For the same compound, the Potency [15] was “inactive”, the Potency [10] was “inactive” and the Potency [13] was “inactive”. For the same compound, the Potency [11] was “inactive” and the Potency (Aromatase (Homo sapiens)) was “inactive”.

In the case of `O=C1OC(=O)C2C3C=CC(C3)C12` (configuration not stated), the Potency [1] is reported as “inactive”, the Potency [2] is reported as “inactive” and the Potency [3] is reported as “inactive”. The Potency [4] was “inactive”, the Potency [5] was “inactive” and the Potency [6] was “inactive”. For the same compound, the Potency [7] was “inactive”, the Potency [8] was “inactive” and the Potency [12] was “inactive”. The Potency [15] was “inactive”, the Potency [11] was “inactive” and the Potency (Aromatase (Homo sapiens)) was “inactive”.

In the case of `CC(=O)c1ccc2c(c1)N(CCCN1CCC(CCO)CC1)c1ccccc1S2`, the Potency [1] is reported as “inactive”, the Potency [2] is reported as 12.7 µM (active) and the Potency [3] is reported as 12.7 µM (active). For the same compound, the Potency [4] was 11.4 µM (active), the Potency [5] was “inactive” and the Potency [6] was “inactive”. For the same compound, the Potency [7] was 10.1 µM (active), the Potency [8] was 11.4 µM (active) and the Potency [9] was “inactive”. For the same compound, the Potency [15] was “inactive”, the Potency [10] was “inactive” and the Potency [13] was “inactive”. The Potency [14] was “inactive” and the Potency (Aromatase (Homo sapiens)) was “inactive”.
